Efflux pump mplx = blocks antifungal efflux pumps in multiplex yeast assay | actives 0.44% (n = 330,000) | S. cerevisiae Candida pump triplex, Nile Red efflux | inhibition, % at 10 µM | AID 485275;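 active = plate passing quality check with inhibition over a set limit, or well fluorescence over plate mean plus 4 SD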;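 also: Nile Red retained in pooled yeast measured as flow cytometry median fluorescence; higher means more Nile Red kept so more efflux inhibition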
ALR H2O2 inh = inhibitors of human sulfhydryl oxidase ALR; purified ALR, DTT oxidation, H2O2 HRP-luminol luminescence; AID 485317; actives 3.8% (n = 290,000); inhibition, % (concentration not given with the values);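 active = mean replicate inhibition above about 79%, with every replicate also reaching it, limit read from the data; inconclusive = only one of the two criteria met; inactive = mean below limit and not every replicate reaching it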
Bfl-1 A1 inh = inhibitors of the anti-apoptotic protein A1, read as caspase activation | MEF A1-2A-BIM cells, Caspase-Glo 3/7 luminescence, 3 h; percent of clofoctol response, vehicle zero | actives 0.066% (n = 330,000) | caspase activation, % (concentration not given with the values);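 active = over half of replicate activation scores above 10%, or exactly half above 10 with the replicate mean above 10; inconclusive = replicate mean below 10 yet half the replicates above 10; inactive = over half of replicates below 10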
AHR activator = activates the human aryl hydrocarbon receptor; actives 2.5% (n = 320,000); AID 2796; AHR-responsive luciferase reporter cells, luminescence; activation, % at 5 µM; in the data active = activation above about 47%
Target sequence (P35869 whole entry, looked up): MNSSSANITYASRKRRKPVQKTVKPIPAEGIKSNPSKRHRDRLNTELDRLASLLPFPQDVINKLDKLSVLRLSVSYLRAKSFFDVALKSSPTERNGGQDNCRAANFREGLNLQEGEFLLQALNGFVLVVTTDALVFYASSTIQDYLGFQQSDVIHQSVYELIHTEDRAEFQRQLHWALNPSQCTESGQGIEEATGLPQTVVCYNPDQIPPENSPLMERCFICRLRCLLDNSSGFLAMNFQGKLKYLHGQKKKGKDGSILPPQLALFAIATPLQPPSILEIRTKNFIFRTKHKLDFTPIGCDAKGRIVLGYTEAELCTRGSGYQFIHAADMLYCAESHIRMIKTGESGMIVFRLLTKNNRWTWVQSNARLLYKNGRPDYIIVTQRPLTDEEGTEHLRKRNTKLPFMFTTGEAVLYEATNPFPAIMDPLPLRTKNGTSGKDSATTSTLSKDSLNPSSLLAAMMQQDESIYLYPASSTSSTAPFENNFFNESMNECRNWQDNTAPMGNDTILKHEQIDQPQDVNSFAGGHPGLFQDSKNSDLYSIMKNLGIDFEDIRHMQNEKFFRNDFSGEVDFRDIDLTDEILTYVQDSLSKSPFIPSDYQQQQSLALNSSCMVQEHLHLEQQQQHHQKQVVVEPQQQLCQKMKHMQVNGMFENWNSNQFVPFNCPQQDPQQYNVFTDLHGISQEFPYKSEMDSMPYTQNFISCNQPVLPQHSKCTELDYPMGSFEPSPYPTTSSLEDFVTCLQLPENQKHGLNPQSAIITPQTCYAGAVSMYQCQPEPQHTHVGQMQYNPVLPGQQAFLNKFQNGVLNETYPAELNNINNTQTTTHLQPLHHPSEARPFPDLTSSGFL
SUMO Mot1 rescue = blocks SUMOylation pathway, rescuing yeast Mot1-301 growth. S. cerevisiae Mot1-301 growth rescue, ATP luminescence, 38.5C; percent above DMSO median, 100 means doubled. growth rescue, % at 18.8 µM. actives 1% (n = 320,000). AID 2716;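 active = every valid replicate shows activation above 250% relative to neutral control wells; inactive = the rest, any valid replicate at or below 250%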
VLA-4 inh = inhibition in a human VLA-4 binding assay. VLA-4 expressing cells, ligand binding flow cytometry. inhibition, % (about 7 µM as worked out from the volumes in the protocol). P13612. actives 0.2% (n = 330,000). AID 2557; in the data active = inhibition above about 50%
Of the large screens only hits and unclear results are named; the others gave an inactive call. Shown are actives, neighbours in structure and some others; about 7.2% of the full set was active somewhere.

CCN(CC)CCCNc1nc(-c2ccccc2)nc2ccccc12	none
CSc1sc(C(=O)N2CCCCC2)c(-c2cccs2)c1C#N	none
COC(=O)c1ccc2c(=O)n(Cc3ccco3)c(SCC(=O)Nc3ccc(C)c(Cl)c3)nc2c1	ALR H2O2 inh 99.6, Bfl-1 A1 inh 17.2
O=C1CC(C(=O)N(c2ccccc2)C(C(=O)NC2CCCC2)c2ccncc2)CS1 (stereo not drawn)	none
CSc1nc(C)cc(SCC(=O)Nc2ccccc2)n1	none
Cc1cc(C)c2c(=O)n(CC(=O)NCCCN3CCOCC3)sc2n1	SUMO Mot1 rescue 353
Cc1ccc(S(=O)(=O)N2CCN(C(=S)NCCc3ccccc3)CC2)cc1	none (no result: SUMO Mot1 rescue)
O=C(COc1ccccc1/C=C1\SC(=O)NC1=O)Nc1ccccc1	AHR activator 57 (no result: ALR H2O2 inh)
CC(=O)c1cc2ccc(O)cc2oc1=O	none (no result: ALR H2O2 inh)
COc1ccc(-c2csc(NC(=O)CN3C(=O)CCC3=O)n2)cc1	none
COc1ccc(NC(=S)NNC(=O)c2ccccc2OC(F)F)cc1	AHR activator 118
CCCCC1(C)OC(=O)C(=Cc2ccc(N(CC)CC)cc2)C(=O)O1 (stereo not drawn)	ALR H2O2 inh 97
O=C(Nc1ccccc1)c1ccc2snnc2c1	AHR activator 63
Cc1[nH]c(C)c(S(=O)(=O)NCCc2ccccc2)c1C(=O)N1CCCC1	none
CN(C)c1ccc(/C=C/c2nc3ccccc3c(=O)n2-c2ccc(C(=O)O)cc2)cc1	ALR H2O2 inh 99
COc1ccc(NC2CCCN(C(=O)c3cc(C)nc4cc(F)ccc34)C2)cc1 (stereo not drawn)	ALR H2O2 inh 99
Cc1ccc(C(=O)NCCc2nnc3ccc(SCC(=O)Nc4c(C)cc(C)cc4C)nn23)cc1	none
C=C(C)CNC(=S)NNC(=O)CCn1c2ccc(Cl)cc2c2cc(Cl)ccc21	none
CCCCn1c(NCc2ccccc2O)nc2ccccc21	ALR H2O2 inh 97.6
COc1ccc(-c2nc(CSCC(=O)NCCCN3CCCC3=O)c(C)o2)cc1OC	ALR H2O2 inh 98
Cc1ccc(N(CCC(=O)Nc2nnc(C3CC3)s2)S(=O)(=O)c2ccccc2)cc1	Efflux pump mplx 10
NC(=O)CSc1nc2ccccc2c(=O)n1CCc1ccccc1	AHR activator 74.8
COc1c(F)cc2[nH]c3c(c2c1F)CCNC3=O	none
Cc1ccccc1C(=O)NNC(=O)C1CCN(C(=O)Nc2ccccc2)CC1	SUMO Mot1 rescue 341.8
O=C(N/N=C/c1ccc(O)c(O)c1)NC12CC3CC(CC(C3)C1)C2	ALR H2O2 inh 99
O=C(Nc1ccc2c(c1)OCO2)c1cccc(Cl)c1	AHR activator 48.6
O=C(C1CCOCC1)N1CCCC(N2CCN(c3ccc(F)cc3)CC2)C1 (stereo not drawn)	ALR H2O2 inh 94
Cn1c(SCC(=O)c2ccccc2)nnc1-c1cnccn1	ALR H2O2 inh 97.0
COc1cccc(-c2ncc3ccccc3c2COC(=O)CCCC(=O)O)c1	Bfl-1 A1 inh inconclusive
Oc1ccccc1-c1ccn[nH]1	none
COc1cc(SC#N)ccc1N=Cc1c(C)[nH]n(-c2ccc(Cl)cc2)c1=O	none
CCn1c(NC(=O)/C=C/c2ccc(F)cc2)nc2ccccc21	none (no result: ALR H2O2 inh)
CC(=O)c1cccc(Nc2nc(-c3cccnc3)cs2)c1	none (no result: AHR activator)
Cn1c(/C=C/c2cccc([N+](=O)[O-])c2)c([N+](=O)[O-])c(=O)n(C)c1=O	ALR H2O2 inh 98.0
Cn1c(=O)c2sccc2n2c(CCCC(=O)N3CCN(c4ccccn4)CC3)nnc12	none
COc1ccc(C(=O)/C=C/c2ccc(OCc3ccccc3)cc2)cc1CSCC(=O)O	ALR H2O2 inh 99 (no result: AHR activator)
COc1ccc(/C=C/C(=O)OCC(=O)NCCc2ccccc2)c(OC)c1	none
COc1ccc(NC(C)=O)cc1NC(C)C(=O)Nc1ccc(F)c(F)c1F (stereo not drawn)	none
CCCCn1nc(NC(=O)c2cccs2)c2cc3cc(OC)ccc3nc21	AHR activator 50
O=S(=O)(Nc1ccc(N2CCOCC2)cc1)c1ccc(Cl)s1	ALR H2O2 inh 98
COc1cccc(N2CCN(C(=O)c3ccc(CS(=O)Cc4ccc(C)cc4)o3)CC2)c1 (stereo not drawn)	ALR H2O2 inh 79.5
O=C(CCN1CCOCC1)c1ccc(Br)cc1	ALR H2O2 inh 97.7
CCN(CC)c1nc2c3c(nc4c(c3c1C#N)CC(=O)N4c1ccc(Cl)cc1)NC(C)=N2	none
COC(=O)C(C)N1C(=O)S/C(=C\c2ccc(-c3ccc(C(=O)O)cc3C)o2)C1=O (stereo not drawn)	ALR H2O2 inh 97.9
CC(c1ccccc1)n1c(-c2ccc(C(C)(C)C)cc2)n[nH]c1=S (stereo not drawn)	none
O=[N+]([O-])c1cccc(-c2ccc(/C=N/n3c(-c4ccccc4)n[nH]c3=S)o2)c1	Bfl-1 A1 inh inconclusive
CN(C(=O)CSc1ncccc1C(=O)O)c1ccccc1	none
Cc1cc2ccccn2c1C(=O)Nc1ccccc1	AHR activator 60
O=C(O)c1ccc(Nc2nc3ccccc3nc2NS(=O)(=O)c2ccc(F)cc2)cc1	ALR H2O2 inh 98
Cc1cc(=O)oc2ccc(OCc3ccccc3)cc12	AHR activator 51.1
CCn1c2ccccc2c2cc(NC(=O)COC(=O)c3ccccc3O)ccc21	none
COc1ccccc1C(=O)NC(=S)Nc1cccnc1Cl	AHR activator 75.0
CN(C)/N=C/c1ccc(P(c2ccc(/C=N/N(C)C)o2)c2ccc(/C=N/N(C)C)o2)o1	none
Cc1ccc(NC(=O)c2ccccc2)s1	ALR H2O2 inh 95.5
CCC(CNc1cc(OC)cc2cccnc12)NC1CCCCC1 (stereo not drawn)	AHR activator 48.5
O=C1C=CC(=C(c2ccc(O)cc2)c2ccc(O)cc2)C=C1	ALR H2O2 inh 99
Oc1ccc(N2CCN(c3nnnn3-c3ccccc3)CC2)cc1	ALR H2O2 inh 99
O=C(NCCCc1ccccc1)c1c(O)nc2sccn2c1=O	none
Cn1c(C(=O)NCC2CCCO2)cc2c(=O)n(C)c3ccccc3c21 (stereo not drawn)	AHR activator 49.0 (no result: ALR H2O2 inh)
Cc1nn(C)c(Nc2ccc(Br)cc2)c1Br	ALR H2O2 inh 93
COc1cc(OC)cc(C(=O)NNC(=O)CCC(=O)c2cccs2)c1	none
COc1ccccc1Nc1ncc(C(=O)N2CCC(C(N)=O)CC2)c2ccccc12	none
CCC(C(=O)Nc1ccncc1)c1ccccc1 (stereo not drawn)	none
CC(=O)/C(N=Nc1ccc(-n2ccc(C(F)(F)F)n2)cc1)=C(\C)O	none
CN(C)c1ccc(/C=N/NC(=O)c2ccc3c(c2)OCCO3)cc1	ALR H2O2 inh 98
CS(=O)(=O)Nc1ccc(-c2ccc(/C=C3\SC(N)=NC3=O)o2)cc1	AHR activator 58
CCOC(=O)c1cn(-c2ccc(F)c(F)c2F)c2c(F)c(F)c(F)cc2c1=O	none
O=C(Nc1ccc(Nc2ccccc2)cc1)c1ccccc1	ALR H2O2 inh 89.9
O=C(COC(=O)/C=C/c1cccc(C(F)(F)F)c1)NC1CCS(=O)(=O)C1 (stereo not drawn)	none (no result: ALR H2O2 inh, Bfl-1 A1 inh, SUMO Mot1 rescue)
CCCOC(=O)c1ccc(Oc2coc3c(CN(CC)CC)c(O)ccc3c2=O)cc1	none
Cc1[nH]c2ccccc2c1/C=N/NC(=O)c1cc(-c2ccccc2)n[nH]1	AHR activator 59.4 (no result: ALR H2O2 inh)
O=c1ccc(-c2ccc(S(=O)(=O)Nc3cccc(Br)c3)o2)n[nH]1	none
Clc1ccccc1-c1nc(N/N=C/c2cccnc2)c2ccccc2n1	AHR activator 66.7
CC1CCN(C(=O)C(C)OC(=O)CSc2ccc([N+](=O)[O-])cc2)CC1 (stereo not drawn)	none

Screening data from PubChem.
